About 14,000 (4.5%) of roughly 310,000 compounds showed an effect of 50% or more. The effect is printed as a negative number. This is one part of a sample in which strong results are shown more often than they occur.
The compounds below were run against human ether-à-go-go-related gene (hERG) potassium channel (human, UniProt Q12809) (assay: primary screen, population patch clamp on CHO cells stably expressing hERG; higher = less effect of the substance).
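Note: peak tail current of the secondary pulse compared with the same well before compound.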

human ether-à-go-go-related gene (hERG) potassium channel, sequence (Q12809 whole entry, looked up): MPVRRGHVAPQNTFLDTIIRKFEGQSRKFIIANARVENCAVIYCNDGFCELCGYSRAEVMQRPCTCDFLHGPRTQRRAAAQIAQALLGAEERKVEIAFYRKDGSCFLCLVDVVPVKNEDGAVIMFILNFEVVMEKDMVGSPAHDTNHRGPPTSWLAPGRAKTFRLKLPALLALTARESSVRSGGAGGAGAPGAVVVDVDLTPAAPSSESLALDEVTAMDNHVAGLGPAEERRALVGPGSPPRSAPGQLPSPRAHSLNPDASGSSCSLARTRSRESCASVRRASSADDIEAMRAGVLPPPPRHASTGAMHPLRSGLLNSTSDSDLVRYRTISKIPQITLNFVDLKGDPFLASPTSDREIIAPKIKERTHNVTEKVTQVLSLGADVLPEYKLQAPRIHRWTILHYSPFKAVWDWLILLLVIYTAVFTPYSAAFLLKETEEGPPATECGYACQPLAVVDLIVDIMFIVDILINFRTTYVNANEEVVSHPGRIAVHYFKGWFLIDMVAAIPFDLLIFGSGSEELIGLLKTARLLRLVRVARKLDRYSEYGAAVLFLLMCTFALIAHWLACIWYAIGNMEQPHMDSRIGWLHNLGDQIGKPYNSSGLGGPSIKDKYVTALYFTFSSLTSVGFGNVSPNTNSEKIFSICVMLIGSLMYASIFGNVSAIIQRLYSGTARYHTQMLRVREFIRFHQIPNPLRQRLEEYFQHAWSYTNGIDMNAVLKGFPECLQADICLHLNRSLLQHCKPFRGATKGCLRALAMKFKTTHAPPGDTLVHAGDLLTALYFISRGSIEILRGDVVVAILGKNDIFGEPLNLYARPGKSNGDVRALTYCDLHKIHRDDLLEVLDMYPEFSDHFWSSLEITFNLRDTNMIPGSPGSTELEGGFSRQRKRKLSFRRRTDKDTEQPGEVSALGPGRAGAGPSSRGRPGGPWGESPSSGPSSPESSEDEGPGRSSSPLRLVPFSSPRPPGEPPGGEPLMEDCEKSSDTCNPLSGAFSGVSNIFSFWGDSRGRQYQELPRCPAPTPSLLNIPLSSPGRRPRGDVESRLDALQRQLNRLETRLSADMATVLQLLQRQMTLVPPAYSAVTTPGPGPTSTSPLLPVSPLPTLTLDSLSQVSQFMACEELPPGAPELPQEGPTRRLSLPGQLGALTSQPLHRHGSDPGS

Compound | hERG current change (%, negative = inhibition) at 10uM [%]
O=C(Nc1cccc(NC(=O)c2ccccc2Cl)c1)c1ccc([N+](=O)[O-])o1 | -16.4
COc1ccccc1C(=O)O/N=C(/c1ccncc1)c1ccc([N+](=O)[O-])cc1 | -67.9
COCCn1c(SCc2ccc(OC)c(F)c2)nc2ccccc2c1=O | -2.82
COc1cc(OC)cc(C(=O)Nc2c(C)nn(-c3ccccc3)c2C)c1 | -3.27
O=c1[nH]c(=S)n(-c2ccc(Cl)cc2)c(O)c1/C=N/N1CCOCC1 | -6.08
O=C(CSc1nn(-c2ccc(F)cc2)c(=S)s1)N1CCN(C(=O)c2ccco2)CC1 | -75
COc1ccc(CN2CC[C@H]3C=CC[C@@H](C(=O)N4CCOCC4)[C@H]3C2=O)cc1OC | 7.75
N#CC(C#N)=C1C=CC=CN1/C(=C\c1ccccc1Cl)C(=O)c1ccccc1 | 8.73
CC1=CN2C(=NC(=O)CC2(C)C(=O)N(CC(=O)NC2CCCC2)Cc2ccccc2)C=C1 (stereo not shown) | 9.32
CC(C)N1CCC2(CC1)N=C(c1ccc3c(c1)OCO3)CC(c1cc(Cl)ccc1O)N2 (stereo not shown) | -67.1
CN1CCN(Cc2nc3ccccc3n2C)CC1 | -0.083
CCn1cc(C(=O)N2CCN(c3ccccc3OC)CC2)c2cc(OC)c(OC)cc2c1=O | -1.96
Cc1ccc(NC(=O)c2ccccc2NS(=O)(=O)c2ccc(Cl)s2)cc1S(=O)(=O)N1CCOCC1 | 0.321
COC(=O)c1c(C)oc2cc(Br)c(OCC(=O)C(C)(C)C)cc12 | 6.12
Cc1nc2ccccn2c1-c1csc(NCc2ccco2)n1 | -74.6
COCCn1nnnc1CN1CCC(NC(=O)Nc2cccc(OC)c2)CC1 | 8.3
Brc1ccc(OCCCN2CCOCC2)cc1.O=C(O)C(=O)O | -28.1
O=C(CCC(=O)N1CCOc2ccc(Cl)cc21)NCCCN1CCC(Cc2ccccc2)CC1 | -75
O=C(CS)Nc1ccc2ccccc2c1 | 20.8
CC(C)N1CCN(Cc2cccn2-c2nccs2)CC1CCO (stereo not shown) | 10.2
CCC(C)(C)n1nnnc1C(c1cc(OC)ccc1OC)N1CCC(C(N)=O)CC1 (stereo not shown) | -1.9
CC(=O)Nc1cccc(-c2nnc(SCC(=O)n3c4c(c5ccccc53)CCCC4)n2C)c1 | 2.33

Compound | hERG current change (%, negative = inhibition) at 10uM [%]
CCOC(=O)N1CCN(C(=O)c2cn(C)c3ccc(S(=O)(=O)N(C)C4CCCCC4)cc3c2=O)CC1 | -29.4
CCC1CCCCN1CCCNC(=O)c1cc2c(=O)oc3ccc(C)cc3c2s1 (stereo not shown) | -69.5
CSc1cccc(NC(=S)N(CCCN2CCCC(C)C2)Cc2cccs2)c1 (stereo not shown) | -75.6
CC(O)[C@@H](C(=O)N1CCNCC1)n1cc(CCCCN)nn1.Cl (stereo partly shown) | 14.3
CC1CCCN(CCCOc2ccc(Cl)cc2Br)C1.O=C(O)C(=O)O (stereo not shown) | -70.5
Cc1ccccc1NC(=O)NC1CCS(=O)(=O)C1 (stereo not shown) | 16.6
O=C(/C=C/c1cccs1)NCc1ccccc1 | -2.08
CNCC(O)COc1ccccc1 (stereo not shown) | -5.69
CCOc1ccc(-c2csc3nc[nH]c(=O)c23)cc1 | 14.9
CC(=O)Nc1cc(C(=O)NCc2ccco2)ccc1Sc1ccc(C)cc1 | -17.8
CCCC(=O)c1ccc(N2CCN(C(=O)c3ccccc3Br)CC2)c(F)c1 | -23.7
COc1cccc(CNC(=O)CSc2ccc(-c3ccco3)nn2)c1 | 2.15
CCn1c(SCC(=O)Nc2cc(S(=O)(=O)N3CCOCC3)ccc2OC)nnc1-c1ccncc1 | 13.8
CC1CCCN(CCSc2ccc(Cl)cc2)C1.O=C(O)C(=O)O (stereo not shown) | -41.3
COc1ccc(CN2CCN(CCC(C)C)C(CCO)C2)cc1Cn1cccn1 (stereo not shown) | -48.1
CC(C)Cc1nnc(NC(=O)CCC(=O)N2CCN(c3ccccc3F)CC2)s1 | 17
COc1ccc(/C=C2/CCc3ccccc3C2=O)cc1OC | -19.8
Cc1ccc(Cl)c2sc(N3CCN(C(=O)c4ccco4)CC3)nc12 | -10.3
O=C(NC1CCN(Cc2ccccc2)CC1)c1cc(Br)c(Br)[nH]1 | -2.75
Cc1ccc(NC2=NCC(=O)N2Cc2ccc3c(c2)OCO3)cc1 | -5.93
O=C(/C=C/Nc1ccccc1F)c1cccs1 | 1.08
